# Test results: PubChem BioAssay AID1063 (University of Pittsburgh Molecular Library Screening Center, 2008)
# The whole screen tested about 200,000 compounds, of which about 18,000 (9%) were called active. No stated cut-off is given here; in the data, active means inhibition above about 50%; inactive means the rest. The full list was thinned out, with actives kept by preference.
# Experiment: antileishmanial activity against promastigotes – primary screen (AID 1063);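 further: promastigotes grown with compound for 44 hours at 28 °C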
# Settings: Leishmania major promastigotes, resazurin fluorescence viability; at 10 µM; stronger effect = higher value
row,SMILES,inhibition
1,Cc1ccc(NC(=O)CN(C)S(=O)(=O)c2cnc[nH]2)cc1C,-1.54% (inactive)
2,CN(C)c1ccc(C=NCCc2ccc(S(N)(=O)=O)cc2)cc1,3.91% (inactive)
3,CC1CN(S(=O)(=O)c2ccc(C(=O)Nc3sccc3C(N)=O)cc2)CC(C)O1 (stereo not given),6.76% (inactive)
4,C=CCN(CC=C)CCOc1ccccc1[N+](=O)[O-],12.2% (inactive)
5,O=C(Cc1ccccc1)NCc1ccc(F)cc1,-4.83% (inactive)
6,Cc1ccc(CSc2nc3[nH]ncc3c(=O)[nH]2)cc1,-3.25% (inactive)
7,CC(C)(C)C1CCC(C(=O)Nc2cccnc2)CC1 (stereo not given),-5.65% (inactive)
8,COc1ccc(NC(C)=O)cc1NC(=O)CN1CCN(C2c3ccccc3-c3ccccc32)CC1,84% (active)
9,CCOC(=O)C1(Cc2cccc(OC)c2)CCCN(S(=O)(=O)c2cccnc2)C1 (stereo not given),1.74% (inactive)
10,Cc1ccc(-c2nnn(CC(=O)N(Cc3ccco3)C(C(=O)NC(C)(C)C)c3ccncc3)n2)o1 (stereo not given),4.2% (inactive)
11,OC(CN=c1sc2ccccc2n1CC(O)COc1ccccc1)COc1ccccc1 (stereo not given),63.1% (active)
12,COc1ccc(C2CC(c3cccs3)=NN2c2ccccc2)cc1 (stereo not given),-1.67% (inactive)
13,CCCCN(C)CCC(=O)Nc1ccc(Cl)cc1,63.4% (active)
14,O=c1c(Cl)c(NC2CC2)cnn1-c1ccccc1,-1.71% (inactive)
15,COc1ccc2nc(Nc3nc(-c4ccncc4)cs3)sc2c1,7.68% (inactive)
16,Cn1cc(Cl)c(C(=O)NNC(=S)Nc2cccc(Cl)c2)n1,-7.35% (inactive)
17,C/C(=N\NC(=O)Cc1ccc(Cl)cc1)c1ccccn1,100% (active)
18,CC(C)(C)c1ccc(/C=C2\SC(=O)N=C2N)cc1,33.6% (inactive)
19,O=C(c1ccncc1)c1ccc([N+](=O)[O-])cc1,5.83% (inactive)
20,COc1ccc(CN2CCCC(CNC(=O)c3ccc(F)cc3)C2)cc1OC (stereo not given),14.8% (inactive)
21,Cc1cc(F)ccc1S(=O)(=O)Nc1ncnc2scc(-c3ccc(F)cc3)c12,64.1% (active)
22,Cc1cnc(C(=O)OCC(=O)N2CCc3ccccc32)cn1,5.21% (inactive)
23,CCOC(=O)c1[nH]c2ccc(OC)cc2c1NC(=O)N1CCOCC1,2.48% (inactive)
24,C=CCN(CC=C)S(=O)(=O)c1ccc(C(=O)Nc2nc3c(s2)CCc2ccccc2-3)cc1,25.3% (inactive)

row,SMILES,inhibition
1,O=C(CN1CCN(C/C=C/c2ccccc2)CC1)Nc1ccc(F)cc1F,77.3% (active)
2,COc1cc(/C=N/Nc2ccc(C)cc2)cc(Br)c1O,-20.7% (inactive)
3,CC1CCCN(Cc2nc3c(c(=O)n(C)c(=O)n3C)n2CC(=O)c2ccccc2)C1 (stereo not given),22.4% (inactive)
4,CCN1CCN(C(=O)c2ccc(CN(c3ccc(C)c(C)c3)S(C)(=O)=O)cc2)CC1,3.09% (inactive)
5,CCOc1cccc(-c2nn3c(-c4ccccn4)nnc3s2)c1,6.06% (inactive)
6,CCOC(=O)CN1CCC(c2ccccc2)CC1,-3.4% (inactive)
7,CN(C)c1ccc(/C=N\S(=O)(=O)c2ccccc2)cc1,51.7% (active)
8,Cn1c(CCC(=O)Nc2ccccc2F)nnc1SCC(=O)Nc1ccccc1Cl,2.13% (inactive)
9,CC1CC(C)CN(S(=O)(=O)c2ccc(C(=O)NN3CCOCC3)cc2)C1 (stereo not given),6.29% (inactive)
10,COc1ccc(Cn2c(-c3ccc(Cl)cc3)c[n+]3ccccc23)cc1,99.2% (active)
11,O=C(O)Cc1sc(-c2ccc(C(=O)O)cc2)nc1-c1ccccc1,-1.45% (inactive)
12,CCOc1ncccc1C(=O)OCC(=O)NC1CC1,4.89% (inactive)
13,COc1cc(C(=O)N2CCN(C/C=C/c3ccccc3)CC2)cc(OC)c1C,54.7% (active)
14,O=C(CCCCCNC(=O)c1ccccc1)N/N=C/c1ccccc1,-3.34% (inactive)
15,COc1ccccc1C(=O)NN1C(=O)C2C3C=CC(O3)C2C1=O (stereo not given),-5.97% (inactive)
16,COc1ccc(NC(=O)CCNS(=O)(=O)c2ccc3c(c2)c(=O)n(C)c(=O)n3C)cc1OC,-8.95% (inactive)
17,O=C(c1cc2c(s1)CCC2)N1CCN(c2ccccc2)CC1,93.8% (active)
18,CC1CCCCC1NC(=O)COC(=O)Cc1ccc(Br)cc1 (stereo not given),-8.18% (inactive)
19,CSc1ccccc1NC(=O)CN(C)CC(=O)Nc1ccc(Cl)cc1[N+](=O)[O-],12% (inactive)
20,Cc1noc(C)c1COc1cccc(C(=O)Nc2cccnc2)c1,4.43% (inactive)
21,CCC(=O)Nc1cc(C(F)(F)F)ccc1N1CCCC1,-2.29% (inactive)
22,O=C(Nc1cccc(C(F)(F)F)c1)c1ccc(N2CCNCC2)c([N+](=O)[O-])c1,100% (active)
23,Cc1ccc(-n2[nH]c(C)c(/C=N/N3C(=O)c4cccc5cccc(c45)C3=O)c2=O)cc1,-6.15% (inactive)
24,COc1ccccc1NC(=O)COC(=O)Cc1ccc(S(=O)(=O)N2CCCCC2)s1,6.48% (inactive)

row,SMILES,inhibition
1,CNC(=S)N/N=C/c1ccc(OCc2ccccc2)c(Br)c1,1.78% (inactive)
2,Cc1ccc(-c2cc(=O)c3ccc(F)cc3[nH]2)cc1,1.73% (inactive)
3,Cc1ccc(C2CCN(C(=S)Nc3cccc(Cl)c3)C2)cc1 (stereo not given),0.88% (inactive)
4,O=C(c1cn(-c2ccccc2)nc1-c1cc2ccccc2oc1=O)N1CCOCC1,-2.51% (inactive)
5,CCCC1(C(=O)OC)NC(c2ccco2)C2C(=O)N(C)C(=O)C21 (stereo not given),4.05% (inactive)
6,O=C(CSc1nn(-c2ccc(F)cc2)c(=S)s1)NC1CCS(=O)(=O)C1 (stereo not given),2.16% (inactive)
7,Cc1ccc(NC(=O)Nc2ccc3oc(C)nc3c2)cc1,2.15% (inactive)
8,CCN(c1ccccc1)S(=O)(=O)c1cccc(C(=O)O)c1,-3.46% (inactive)
9,Cc1ccc(S(=O)(=O)N2CCOCC2)cc1NC(=O)CSc1nnc(N)s1,-4.64% (inactive)
10,Cc1cccc(-n2c(N)c(C(=O)N3CCN(C)CC3)sc2=S)c1,9.91% (inactive)
11,CCOC(=O)CSc1ccccn1,-7.49% (inactive)
12,COC(=O)C1=C(N)Oc2c(oc(CO)cc2=O)C1c1c(F)cccc1Cl (stereo not given),10.5% (inactive)
13,CCn1c(SCc2ccccc2)nc2c(c1=O)SCC2,-0.56% (inactive)
14,Cc1ccccc1NCC(=O)N/N=C\c1ccc([N+](=O)[O-])s1,101% (active)
15,O=C(CSc1cccc[n+]1[O-])c1ccc(Cl)cc1,1.35% (inactive)
16,O=C(/C=C/c1ccccc1)c1ccccc1O,9.25% (inactive)
17,COc1ccccc1C1=Nc2cccc3cccc(c23)N1,69.7% (active)
18,COCc1ccc(C(=O)N2CCc3c([nH]c4ccccc34)C2c2ccccn2)s1 (stereo not given),13.5% (inactive)
19,CCOc1ccc(NC(=S)N2CCC(N(C)CC3CCCO3)CC2)cc1 (stereo not given),96.2% (active)
20,S=C(NCCc1ccccc1)N1CCn2cccc2C1c1ccncc1 (stereo not given),81.9% (active)
21,Cc1ccc(-c2nn(-c3ccccc3)cc2/C=C/C(=O)Nc2cccc(S(N)(=O)=O)c2)cc1,-2.89% (inactive)
22,C/C(=N/O)c1ccc(N2C(=O)C3C4C=CC(C3C2=O)C2C3C(=O)N(c5ccc(/C(C)=N/O)cc5)C(=O)C3C42)cc1 (stereo not given),-0.53% (inactive)
23,O=C(c1cccnc1)N(c1cc2sc(=O)oc2c2ccccc12)S(=O)(=O)c1ccccc1,99.2% (active)
24,C/C(=N\Nc1nc(Nc2ccccc2)nc(N2CCOCC2)n1)c1cccs1,5.71% (inactive)

row,SMILES,inhibition
1,Cc1ccc(/C=N/NC(=O)C2=NNC(c3ccccc3)(c3ccccc3)C2)c(O)c1,100% (active)
2,Cc1ccc(CNC(=O)CC2Sc3ccccc3NC2=O)cc1 (stereo not given),-7.06% (inactive)
3,CCOc1ccc(NC(=O)CN(C)CC(=O)NC(C)c2ccccc2)cc1OCC (stereo not given),-1.35% (inactive)
4,CCC(CC)NC(=O)CSc1nnc(-c2c[nH]c3ccccc23)o1,6.71% (inactive)
5,O=C1/C(=C\c2ccsc2)NC(=S)N1c1ccccc1,-4.28% (inactive)
6,Cn1cccc1-c1nc2ccccc2n1C,6.87% (inactive)
7,O=S1(=O)CCN(Cc2ccccc2Cl)CC1,-4.67% (inactive)
8,CSc1ncccc1C(=O)NC1CCCCCC1,-1.57% (inactive)
9,COC(=O)c1c(NC(=O)CN2C(=O)NC(CCc3ccccc3)C2=O)sc2c1CCCCC2 (stereo not given),28.1% (inactive)
10,O=C(N/N=C/c1ccc([N+](=O)[O-])cc1)C(=O)N1CCCC1,-5.07% (inactive)
11,Cc1cccc(N=C2NN=C(c3c[nH]c4ccccc34)CS2)c1,64.9% (active)
12,CS(=O)(=O)N(CC(=O)NC1CCCC1)Cc1ccc(F)cc1,-5.9% (inactive)
13,Cc1cc2cc(CN(Cc3cccs3)Cc3nnnn3CC3CCCO3)c(=O)[nH]c2cc1C (stereo not given),21.2% (inactive)
14,Cc1ccc(-c2cc(C(=O)N3CCc4ccccc4C3)no2)cc1,-3.45% (inactive)
15,O=C(Nc1cccnc1)c1cccc(S(=O)(=O)N2CCCC2)c1,-5.74% (inactive)
16,Cn1c(C(=O)NCCN2CCc3ccccc3C2)cc2c(=O)[nH]c3ccccc3c21,11.6% (inactive)
17,CN(NC(=O)C1CC(=O)N(c2ccccc2)C1)C1=NS(=O)(=O)c2ccccc21 (stereo not given),-0.26% (inactive)
18,O=C(CC1C(=O)NCCN1CC(c1ccccc1)c1ccccc1)NCCc1cn[nH]c1 (stereo not given),-0.14% (inactive)
19,O=C(NCCN1CCOCC1)Nc1cccc(Cl)c1,-0.08% (inactive)
20,Cn1nc(C(F)(F)F)c2cc(C(=O)N3CCOCC3)sc21,-2.24% (inactive)
21,CC(=O)N1N=C(c2ccccc2)OC1c1cccnc1 (stereo not given),-2.61% (inactive)
22,Cc1cc(NC(=O)/C=C/C(=O)N(c2ccccc2C)C(C(=O)NC2CCCC2)c2ccc(F)cc2)no1 (stereo not given),71.3% (active)
23,COc1cccc(OCCCN2CCCCCC2)c1,91.6% (active)
